Several values for one entry are separate records, joined by “and”; a condition that tells them apart may be missing. Equal values may be shown once. Records with an inconclusive call do not appear. Activity calls are given as the source filed them. The call rests on the fitted dose curve; in most records, active means well fitted curve in the direction sought with a large enough effect; inconclusive means small, poorly fitted or top-dose-only effect, or another doubt; inactive means no such curve, though single readings can be large; an effect the other way counts as inactive or inconclusive.
Key:
[1] = biological target: Phospholipid hydroperoxide glutathione peroxidase GPX4 (Homo sapiens) (UniProt P36969); assay: Primary qHTS Assay for Inhibitors of Recombinant Selenoprotein Glutathione Peroxidase 4 (GPX4) (AID 1845192); further: nearly all actives have a fitted effect of over 65% in size; on activity change, negative = inhibition: series mostly up to about 50 µM; on the % scale 0 is the no-effect control and ±100 the full control effect
How it was run: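 GR-coupled assay: recombinant GPX4 preincubated 30 min with compound at room temperature; final 200 nM GPX4, 1 mM GSH, 0.5 mM cumene hydroperoxide, 0.5 mM NADPH, 100 nM GR, 0.01% BSA, pH 7.5 Tris. NADPH fluorescence (340/450 nm) read at 0 and 15 min.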

[2] = biological target: Luciferin 4-monooxygenase (Photinus pyralis) (UniProt P08659); assay: Primary firefly luciferase (FLuc) qHTS assay for identification of artifact compounds. (AID 1845220); further: nearly all actives have a fitted effect of over 60% in size;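 on activity change, negative = inhibition: series mostly up to about 54 µM; plate controls were DMSO vehicle for no effect and no enzyme for full effect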
How it was run: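 Titrated compounds were incubated 15 min at RT, protected from light, with luciferin and ATP at 10 uM; reaction started with 10 nM FLuc, luminescence imaged at 5 min, and concentration-response fitted by Hill equation.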

[3] = Primary fluorescence-based thiol-reactive (MSTI) qHTS assay for identification of artifact compounds. (AID 1845221); further: nearly all actives have a fitted effect of over 65% in size; further: potency means the concentration at half of the fitted maximal effect;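 on activity change, negative = thiol reactive: series mostly up to about 54 µM; thiol-reactive compounds lower the probe fluorescence signal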
How it was run: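 A multi-concentration qHTS design tested compounds against 4 uM MSTI, pH 7.4 phosphate-buffered saline. Plates were protected from light for 1 h at room temperature before imaging fluorescence.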

[4] = test system: Nanoluciferase (engineered Oplophorus gracilirostris luciferase); assay: Primary Nanoluciferase (NLuc) qHTS assay for identification of artifact compounds. (AID 1845222); further: potency means the concentration at half of the fitted maximal effect;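 on activity, negative = inhibition: NLuc secreted into diluted conditioned medium of S16 cells; series mostly up to about 54 µM; 0% = DMSO and -100% = no enzyme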
How it was run: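 qHTS format, against NLuc in S16 cell-conditioned medium. Nano-Glo substrate 1:100 was added after 15 min at room temperature. Luminescence was taken after a further 5 min.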

[5] = Primary redox qHTS assay for identification of artifact compounds. (AID 1845223);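 further: 0% = DMSO and 100% = reference compound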
How it was run: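 Amplex Red (25 uM) and HRP (250 mU/mL) in HBSS, with compounds for 15 min, then 250 uM DTT for 30 min, room temperature, dark. Fluorescence 525/598 nm read; normalized to DMSO and 10 uM DA3003; Hill fit.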

Sequence of Phospholipid hydroperoxide glutathione peroxidase GPX4 (Homo sapiens) (P36969 whole entry, looked up): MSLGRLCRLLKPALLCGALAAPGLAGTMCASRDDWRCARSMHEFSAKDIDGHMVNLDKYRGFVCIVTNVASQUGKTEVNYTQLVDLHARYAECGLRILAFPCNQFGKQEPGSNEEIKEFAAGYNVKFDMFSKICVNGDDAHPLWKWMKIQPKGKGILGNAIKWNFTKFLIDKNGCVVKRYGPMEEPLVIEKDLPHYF

Cc1cc(C)c(S(=O)(=O)N(Cc2ccc(-c3cccc(S(C)(=O)=O)c3)cc2)Cc2ccc(C(F)(F)F)o2)c(C)c1
inactive: Potency [1] | Potency [2] | Potency [3] | Potency [4] | Potency [5]

COc1cc(/C=C/c2cc(O)cc(O[C@@H]3O[C@H](CO)[C@@H](O)[C@H](O)[C@H]3O)c2)ccc1O
inactive: Potency [1] | Potency [2] | Potency [3] | Potency [4] | Potency [5]

Clc1ccc(CN[C@H]2CCN(c3ncc(Br)cn3)C2)c(Cl)c1
inactive: Potency [1] | Potency [2] | Potency [3] | Potency [4] | Potency [5]

CC1CCC2C(C)(C)C(O)CCC2(C)C12Cc1c(O)cc3c(c1O2)C(N)=NC3 (stereo not given)
inactive: Potency [1] | Potency [2] | Potency [3] | Potency [4] | Potency [5]

CCN[C@@H]1C[C@H](N)[C@@H](O[C@H]2OC(CN)=CC[C@H]2N)[C@H](O)[C@H]1O[C@H]1OC[C@](C)(O)[C@H](NC)[C@H]1O
inactive: Potency [1] | Potency [2] | Potency [3] | Potency [4] | Potency [5]

CC(C)Nc1cc(-c2c[nH]c(C(=O)N[C@H](CO)c3cccc(Cl)c3)c2)c(Cl)cn1
inactive: Potency [1] | Potency [2] | Potency [3] | Potency [4] | Potency [5]

CC1OC(O[C@H]2[C@@H](O)C[C@@]3(C)C([C@H](O)C[C@]4(C)C3CC=C3C5CC(C)(C)CC[C@]5(C(=O)OC5OC(CO)C(O)C(O)C5OC5OCC(OC6OCC(OC7OCC(O)C(O)C7O)C(O)C6O)C(OC6OCC(O)(CO)C6O)C5O)CC[C@]34C)[C@]2(C)CO)C(O)C(O)C1O (stereo not given in full)
inactive: activity change, negative = inhibition [1] -6.84% [at 9.73 µM] | activity change, negative = inhibition [2] 2.08% [at 11.6 µM] | activity change, negative = thiol reactive [3] 280% [at 11.5 µM] | activity, negative = inhibition [4] 3.85% [at 11.6 µM] | redox activity (% of DA3003) [5] 1.03% [at 11.5 µM]

CNC(=O)O[C@H]1COc2ccc(N3CCN(C4COC4)CC3)cc2[C@@H]1NC(=O)c1ccc(F)cc1
inactive: Potency [1] | Potency [2] | Potency [3] | Potency [4] | Potency [5]

COc1c(C)c(C(=O)c2ccc(N)c(C(=O)O)c2)n2ccccc12
inactive: Potency [1] | Potency [2] | Potency [5]
active: Potency [3] 4.74 µM and 5.32 µM | Potency [4] 9.53 µM

C[C@]12CC[C@@H]3c4ccc(O[C@@H]5O[C@H](C(=O)O)[C@@H](O)[C@H](O)[C@H]5O)cc4CC[C@H]3[C@@H]1CCC2=O
inactive: Potency [1] | Potency [2] | Potency [3] | Potency [4] | Potency [5]

C=C1CCC2C(C)(C)C(O)CCC2(C)C1CCC(C)CCOC(=O)CCC(=O)O (stereo not given)
inactive: Potency [1] | Potency [2] | Potency [3] | Potency [4] | Potency [5]

O=C(OCC12OC1C=CC(OC(=O)c1ccccc1)C2O)c1ccccc1 (stereo not given)
inactive: Potency [1] | Potency [2] | Potency [3] | Potency [4] | Potency [5]

C=C1[C@@H]2CC[C@@]3(C)[C@H](c4ccoc4)OC(=O)C[C@]13O[C@H]1CC(=O)C(C)(C)[C@H](CC(=O)OC)[C@]12C
inactive: Potency [1] | Potency [2] | Potency [3] | Potency [4] | Potency [5]

CC(=O)c1c(O)cc2c(c1C)C(=O)CC(O)C2 (stereo not given)
active: Potency [3] 10.6 µM
inactive: Potency [1] | Potency [2] | Potency [4] | Potency [5]

O=C(COc1ccc(Cl)cc1)NC1CCC(NC(=O)COc2ccc(Cl)cc2)CC1 (stereo not given)
inactive: Potency [1] | Potency [2] | Potency [3] | Potency [4] | Potency [5]

CCC(C)(O)C(O)C(=O)OCc1ccc(O[C@@H]2O[C@H](CO)[C@@H](O)[C@H](O)[C@H]2O)cc1 (stereo not given in full)
inactive: Potency [1] | Potency [2] | Potency [3] | Potency [4] | Potency [5]

C=C(C(=O)O)[C@@H]1CC=C2CCC[C@H](C)[C@@]2(C)C1
inactive: Potency [1] | Potency [2] | Potency [3] | Potency [4] | Potency [5]

COc1c(C)c(OCC=C(C)C)cc2c1C(=O)NC2=O
inactive: Potency [1] | Potency [2] | Potency [3] | Potency [4] | Potency [5]

Cc1[nH]cnc1C1CCN(c2nc3cccc4c3n2CCC4=O)CC1
inactive: Potency [1] | Potency [2] | Potency [3] | Potency [4] | Potency [5]

COCCCNCC1COc2ccccc2O1 (stereo not given)
inactive: Potency [1] | Potency [2] | Potency [3] | Potency [4] | Potency [5]

COC(=O)C1=CO[C@@H](O[C@@H]2O[C@H](CO)[C@@H](O)[C@H](O)[C@H]2O)[C@@H]2[C@@](C)(O)[C@@H](O)C[C@]12O
inactive: Potency [1] | Potency [2] | Potency [3] | Potency [4] | Potency [5]

— PubChem BioAssay (NCATS)
